Some test systems named below: HCT-15 colon; HT29 colon; SNB-75 CNS; SNB-19 CNS; U251 CNS; PC-3 prostate; SK-MEL-5 melanoma; UACC-62 melanoma; LOX IMVI melanoma; SK-MEL-28 melanoma.
Common to all, as to assay: NCI-60 one-dose screen, 48 h (100 = growth as untreated, 0 = no growth, -100 = all killed)
Holding throughout (conditions): 10 µM unless noted

About 83,000 compounds went through this panel and 20% of them were active in at least one assay; those are over-represented in the sample as a whole.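 Single-concentration screen, 48 h exposure, 96-well plates. Endpoint: percent growth. Below 10 = active.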 Unmarked numbers belong to inactive results. Active and inactive are the calls of the source.

For 14 molecules, growth results are on record in PubChem BioAssay (NCI).

For the molecule `Cc1ccc2c(c1)C(C)Cc1c(ncnc1-n1cnc3ccccc31)N2C` (stereo not given), the growth is 12.3% with HCT-15 colon; 4.56% (active) with HT29 colon; -10.3% (active) with SNB-75 CNS; 34% with SNB-19 CNS; 18.4% with U251 CNS; 21.9% in the assay with PC-3 prostate. Moreover, the growth in the assay with SK-MEL-5 melanoma is 12.2%; in the assay on UACC-62 melanoma, 26%; in the assay on LOX IMVI melanoma, 34%; in the assay with SK-MEL-28 melanoma it was 61.8%.

On to `CCCn1c(=S)sc2c(Cl)nc(C)nc21`, for which the growth in the assay on HCT-15 colon is 12.7%; in the assay with HT29 colon, 84%; in the assay on SNB-75 CNS, 8.62% (active); with SNB-19 CNS, 93.5%; in the assay with U251 CNS it was 79%; with PC-3 prostate it was 100%. For the same molecule, the growth in the assay with SK-MEL-5 melanoma is 108%; in the assay with UACC-62 melanoma it was 54.7%; in the assay with LOX IMVI melanoma it was -78.5% (active); in the assay with SK-MEL-28 melanoma, 102%.

For the molecule `Cc1cc(Nc2nc(-c3ccncc3)nc3ccccc23)n[nH]1`, the growth in the assay on HCT-15 colon was 44.2%; with HT29 colon it was 61.3%; in the assay on SNB-75 CNS it was -23.4% (active); in the assay with SNB-19 CNS it was 95%; in the assay with U251 CNS, 115%; in the assay with PC-3 prostate it was 61%. The growth in the assay on SK-MEL-5 melanoma is 89.1%; with UACC-62 melanoma, 55.3%; in the assay with LOX IMVI melanoma, 62.7%; in the assay with SK-MEL-28 melanoma it was 69.1%.

For the molecule `COC1=CC(c2ccc[nH]2)=N/C1=C\c1[nH]c(C)c(C(=O)CCCCC(=O)Oc2ccc3c(c2)CCC2C3CC[C@]3(C)[C@@H](O)CC[C@@H]23)c1C` (stereo not given in full), the growth in the assay with HCT-15 colon is 37.1%; in the assay on HT29 colon, 38.7%; in the assay on SNB-75 CNS, 62.7%; with SNB-19 CNS, 75.6%; in the assay with U251 CNS, 52.6%; in the assay on PC-3 prostate it was 42.9%. Also, the growth was 47.8% in the assay on SK-MEL-5 melanoma, 57.9% in the assay on UACC-62 melanoma, 1.7% (active) in the assay on LOX IMVI melanoma and 81.3% with SK-MEL-28 melanoma.

On to `O=C(NNC(=S)Nc1ccccc1)c1ccccn1`, for which the growth in the assay with HCT-15 colon is 22.8%; with HT29 colon, 57.2%; with SNB-75 CNS, 67.5%; with SNB-19 CNS, 52.2%; in the assay on U251 CNS, 20.4%; in the assay with PC-3 prostate, 34.4%. Further, the growth in the assay with SK-MEL-5 melanoma is 13.8%; in the assay with UACC-62 melanoma, 5% (active); in the assay on LOX IMVI melanoma, 25.9%; with SK-MEL-28 melanoma, 46%.

Consider `COc1cccc(NC(=O)c2sc3nc4c(cc3c2N)CCCC4)c1`, for which the growth in the assay on HCT-15 colon was 20.8%; with HT29 colon, 41.5%; in the assay on SNB-75 CNS, 18.2%; with SNB-19 CNS it was 39.4%; in the assay on U251 CNS it was 19.8%; with PC-3 prostate, 19.2%. For the same molecule, the growth in the assay on SK-MEL-5 melanoma was 26.3%; with UACC-62 melanoma it was 33.2%; with LOX IMVI melanoma, 40.5%; in the assay on SK-MEL-28 melanoma, 48.9%.

Take `Cc1ccc2c(c1)ncn2-c1ncnc2c1CC(C)c1ccccc1N2C` (stereo not given): the growth in the assay on HCT-15 colon was 8.43% (active); with HT29 colon it was 0.836% (active); with SNB-75 CNS, 43.9%; in the assay with SNB-19 CNS, 37.6%; with U251 CNS, 12.1%; in the assay with PC-3 prostate it was 20.9%. In addition, the growth with SK-MEL-5 melanoma is -49.2% (active); with UACC-62 melanoma, 21.5%; with LOX IMVI melanoma, 20.8%; with SK-MEL-28 melanoma, 44.4%.

For the molecule `Cc1ccc(C(=O)c2sc3nc4c(cc3c2N)CCCC4)c(C)c1`, the growth is 29.8% with HCT-15 colon; 9.13% (active) in the assay on HT29 colon; -14.3% (active) in the assay on SNB-75 CNS; 51.5% in the assay with SNB-19 CNS; 21.2% in the assay on U251 CNS; 5.81% (active) with PC-3 prostate. In addition, the growth is 24.6% with SK-MEL-5 melanoma, 24.3% with UACC-62 melanoma, 30.6% in the assay with LOX IMVI melanoma and 55% in the assay on SK-MEL-28 melanoma.

For the molecule `Nc1nn2cc(-c3ccc(Cl)s3)nc2c2ccccc12`, the growth is 87.5% with HCT-15 colon; 92% in the assay with HT29 colon; 81.6% in the assay on SNB-75 CNS; 93% with SNB-19 CNS; 94.7% in the assay with U251 CNS; 83.8% with PC-3 prostate. The growth in the assay with SK-MEL-5 melanoma was 84%; in the assay with UACC-62 melanoma, 81.6%; in the assay with LOX IMVI melanoma it was 82.2%; in the assay on SK-MEL-28 melanoma, 94.2%.

With `COc1ccc(NC(=O)/N=c2\oc3c(OC)cccc3cc2-c2cc3ccccc3[nH]2)cc1`, the growth is 73.3% with HCT-15 colon; 57.7% in the assay with HT29 colon; -8.95% (active) in the assay on SNB-75 CNS; 36.2% in the assay on SNB-19 CNS; 34.1% in the assay on U251 CNS; 39.3% with PC-3 prostate. The growth is 60.6% in the assay on SK-MEL-5 melanoma, 65.6% with UACC-62 melanoma, 73.1% with LOX IMVI melanoma and 81.9% in the assay on SK-MEL-28 melanoma.

Consider `Cc1cc(-c2ccccc2)c(C)n1Cc1ccc(Cl)cc1`, for which the growth was 32.8% in the assay on HCT-15 colon; 13.8% in the assay with HT29 colon; 38.5% in the assay with SNB-75 CNS; 61% in the assay on SNB-19 CNS; 25% in the assay with U251 CNS; 57.3% with PC-3 prostate. In addition, the growth with SK-MEL-5 melanoma was 40.7%; in the assay with UACC-62 melanoma it was 40.7%; with LOX IMVI melanoma it was 45%; in the assay with SK-MEL-28 melanoma it was 55.8%.

On to `C#CCC1(c2ccc(F)c(F)c2)NS(=O)(=O)c2ccccc21` (stereo not given), for which the growth with HCT-15 colon is 103%; in the assay with HT29 colon, 82.9%; with SNB-75 CNS, 99.1%; in the assay with SNB-19 CNS it was 108%; in the assay with U251 CNS it was 96.4%; in the assay with PC-3 prostate, 91.8%. Also, the growth in the assay on SK-MEL-5 melanoma is 103%; in the assay with UACC-62 melanoma it was 106%; in the assay on LOX IMVI melanoma it was 98%; with SK-MEL-28 melanoma, 121%.

On to `O=C(Nc1ccc(I)cc1)c1cc([N+](=O)[O-])ccc1O`, for which the growth in the assay with HCT-15 colon is 36.7%; in the assay with HT29 colon, 48.7%; in the assay on SNB-75 CNS, 57%; in the assay on SNB-19 CNS, 35.4%; in the assay on U251 CNS, 31.1%; in the assay on PC-3 prostate it was 15.3%. The growth with SK-MEL-5 melanoma is -0.402% (active); in the assay on UACC-62 melanoma it was 0.385% (active); in the assay with LOX IMVI melanoma, 20.2%; with SK-MEL-28 melanoma it was 16.4%.

Turning to `CCN(CC)P(=O)(N(CC)CC)N(CCCSC/C=C(\C)CC/C=C(\C)CCC=C(C)C)CCCN1CCN(C)CC1`, the growth is 93.2% in the assay with HCT-15 colon; 98.9% in the assay with HT29 colon; 93% with SNB-75 CNS; 92.8% with SNB-19 CNS; 101% in the assay on U251 CNS; 95.5% with PC-3 prostate. Besides, the growth was 100% in the assay on SK-MEL-5 melanoma, 94.2% in the assay on UACC-62 melanoma, 81.3% with LOX IMVI melanoma and 107% in the assay with SK-MEL-28 melanoma.
